This is a sample that favours compounds with a hit; in the whole collection about 2.4% have one here.
D2 ag-1: agonists of human D2 dopamine receptor (beta-arrestin) | P14416 | DiscoveRx PathHunter D2 beta-arrestin, luminescence, 90 min; 100% = 57 uM dopamine signal | activation, % (concentration not given with the values) | 360,000 tested, 0.084% active; in the data active = activation above about 40%; inconclusive = between about 15% and that limit
Target sequence (P14416 whole entry, looked up): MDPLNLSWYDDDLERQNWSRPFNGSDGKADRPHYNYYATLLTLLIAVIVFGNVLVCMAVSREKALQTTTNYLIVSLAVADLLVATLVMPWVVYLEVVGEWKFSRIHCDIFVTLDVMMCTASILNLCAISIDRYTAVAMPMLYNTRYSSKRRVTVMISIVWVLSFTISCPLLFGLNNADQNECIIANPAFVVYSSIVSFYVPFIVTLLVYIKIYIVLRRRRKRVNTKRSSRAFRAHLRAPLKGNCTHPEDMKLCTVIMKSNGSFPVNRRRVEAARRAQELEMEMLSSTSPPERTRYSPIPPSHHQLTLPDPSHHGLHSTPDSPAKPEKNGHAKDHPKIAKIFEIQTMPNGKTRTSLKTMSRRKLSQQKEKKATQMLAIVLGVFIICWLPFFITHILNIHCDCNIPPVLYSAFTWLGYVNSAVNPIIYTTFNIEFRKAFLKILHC
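DiscoveRx PathHunter D2 beta-arrestin cells (2,100/well) attached overnight, then compound-stimulated 90 min at 37 C in HBSS/10 mM HEPES/0.1% Tween-20 buffer; beta-galactosidase complementation read by luminescence after 1 h at ambient temperature. Dopamine 57 uM final (EC100) as control.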
D2 ag-2: activates the human D2 dopamine receptor. P14416. HEK293 T-REx D2 cells, calcium flux agonist mode. activation, % at 2 µM. 340,000 tested, 0.53% active. AID 485358;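 active = activation over 3 SD above normal in the single-dose calcium agonist read, cut at about 30% in these data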; also: 0% is about no effect
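Calcium-flux readout, 1 cycle/sec over 180 s following compound pin transfer, in inducible HEK293 Trex D2 cells (force-coupled); dopamine controls included. Positive calcium responses during this window marked compounds as potential agonists.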
D2 PAM-1: positive allosteric modulators of human D2 dopamine receptor; potentiation, % at 10 µM; 340,000 tested, 0.34% active; AID 485347; P14416; HEK293 T-REx D2, calcium flux, EC20 dopamine potentiation;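 active = potentiation over 3 SD above the plate norm, cut at about 30% in these data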; also: 0% is about no effect
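Calcium flux readout, no-wash dye, 1 read/s. Inducible HEK293 Trex D2 line, overnight 30 C. Compound alone 180 s (agonist flags), then EC20 dopamine, another 180 s to score potentiation.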
D2 PAM-2: potentiates the human D2 dopamine receptor allosterically | DiscoveRx D2 beta-arrestin cells, luminescence, 90 min; 100% = 57 uM dopamine signal | 360,000 tested, 0.23% active | potentiation, % (no concentration beside the values); in the data active = potentiation above about 50%; inconclusive = mostly about 30% to 49%
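D2 cells co-treated with compound plus 50 nM dopamine (EC20) for 90 min at 37 deg C to detect potentiation. Beta-arrestin recruitment was read as enzyme-fragment luminescence after 1 h at ambient temperature. Full response was set by 57 uM dopamine.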
D2 antagonist: antagonists of human D2 dopamine receptor; P14416; HEK293 TREx D2 cells, calcium flux, dopamine EC80; inhibition, % at 10 µM; 340,000 tested, 2% active; in the data active = inhibition above about 30%; inactive = below that, where a call was filed; also: 0% is about no effect
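HEK293 T-REx D2 cells, tet-induced, calcium dye no-wash. Cpd pintool add, 180 s kinetic, then EC80 DA, 180 s kinetic. Ca flux read.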
The depositor's hits bear a star; u = inconclusive; x = no result shown.

SMILES	D2 ag-1	D2 ag-2	D2 PAM-1	D2 PAM-2	D2 antagonist
Oc1ccc(N=Nc2ccccc2)cc1	-3	0	5	-11	33*
CCOC(=O)c1c(S(=O)(=O)N2CCCC(C(=O)NCc3ccc(Cl)cc3)C2)c(C)n(C)c1C (stereo unspecified)	x	-1	-17	x	x
COC(=O)CSc1nnc(COc2ccc3ccccc3c2)o1	5	0	9	2	13
COc1ccc(N2CCN(C(c3ccc(F)cc3)c3sc4nc(-c5ccco5)nn4c3O)CC2)cc1 (stereo unspecified)	x	x	-8	x	x
CC(C)(C)CC(=O)Nc1nnc(CCc2ccccc2)s1	0	0	11	-9	8
COc1ccccc1/C=C/C(=O)Nc1ccc2c(c1)OCCO2	1	0	-37	-37	34*
COc1ccc(NC(=O)CN(C)C(=O)CN2C(=O)c3ccc([N+](=O)[O-])cc3C2=O)cc1	11	1	-5	66*	0
O=C(CSc1ccc2c(c1)OCCO2)Nc1cccnc1Cl	-7	0	9	-2	-9
O=C(Nc1ccc2c(c1)OCO2)NC1CCN(Cc2ccccc2)CC1	-5	0	-33	-16	46*
COc1cc(NC(=O)CCCC(=O)OCC(F)(F)C(F)F)nc(OC)n1	0	-1	6	10	52*
COc1cc(=O)[nH]c(SC(C)C(=O)Nc2ccc3ccccc3c2)n1 (stereo unspecified)	-1	x	37*	0	x
Oc1c(C(c2ccccc2)N2CCCCC2)ccc2ccccc12 (stereo unspecified)	6	x	x	23	x
COc1cccc2c1cc1c(=O)n(CC(=O)N3CCCCC3)nc(C)n12	x	5	1	x	x
COc1ccc(NC(=O)c2cc(S(=O)(=O)N3CCOCC3)cn2C)c(OC)c1	2	1	-7	-2	41*
NC(=S)N/N=C/c1ccc2ccccc2c1	-2	-1	-13	-17	48*
COc1ccc(CNC(=O)c2oc3c(c2C)-c2nn(Cc4ccccc4Cl)cc2CC3)cc1	x	1	-3	x	x
Nc1nonc1-c1nc2ccccc2n1CC(=O)Nc1ccc(F)cc1	x	5	9	x	x
Fc1cccc(F)c1CN1CCN(c2ncccn2)CC1	u	33*	-14	21	-3
CC1Cc2nc(SCC(=O)N3CCc4ccccc43)n(C)c(=O)c2S1 (stereo unspecified)	0	2	-6	4	7
CCOC(=O)C1(Cc2ccccc2C(F)(F)F)CCN(C2CCSC2)CC1 (stereo unspecified)	-1	1	-24	-14	50*
Cc1cc(NC(=O)N2CCC(CN3CCCCCC3)CC2)ccc1Br	x	0	-4	x	x
CN(C)S(=O)(=O)c1ccc(Cl)c(NC(=O)CN2CCCC2)c1	-3	0	-14	-22	36*
CCCCOc1ccc(S(=O)(=O)N2CCN(c3ccccc3OCC)CC2)cc1	x	-1	5	x	x
O=S(=O)(c1ccccc1)N1CCC(N2CCN(c3ccccc3)CC2)CC1	x	74*	-24	x	71*
COc1ccccc1NC(=O)CCS(=O)(=O)c1ccc2c(c1)oc(=O)n2C	-4	0	-1	-4	31*
SMILES	D2 ag-1	D2 ag-2	D2 PAM-1	D2 PAM-2	D2 antagonist
CCOC(=O)C1CCN(C(=O)C2CCN(C3=NS(=O)(=O)C(c4ccc(C)cc4)=C3CC)CC2)CC1	x	0	3	x	x
COc1ccc(C(=O)c2c(N)c(C(=O)Nc3ccccc3Cl)c3ccccn23)cc1	x	x	-20	x	x
COc1ccc(Cl)cc1NC(=O)CSc1nnc(CN2CCOCC2)n1-c1ccc(Cl)cc1	-2	1	-24	-24	76*
CC1CC(C)CN(CCOc2ccc(Cl)cc2Cl)C1 (stereo unspecified)	-2	x	x	-18	x
Cc1ccc(-c2nc3ncccn3c2Nc2ccc3c(c2)OCO3)o1	11	0	12	63*	-4
CCc1ccc(-n2c(=O)c3c4c(sc3n(CC(=O)NCCCOC)c2=O)CCC4)cc1	x	-1	4	x	x
COc1ccccc1N1CCN(C(=O)C(CCSC)NS(=O)(=O)c2ccc3c(c2)oc(=O)n3C)CC1 (stereo unspecified)	x	2	-8	x	x
CCN(c1cccc(C(F)(F)F)c1)S(=O)(=O)c1ccc2c(c1)CCN2C(C)=O	-1	0	-9	-26	31*

Screens from PubChem.
